Screening data: PubChem BioAssay, National Center for Advancing Translational Sciences (NCATS)
In the library only some 7.3% were active in any assay of this set; here they are far more common.
NPC1 promoter act – activators of NPC1 promoter. AID 485313. Huh7 NPC1 promoter luciferase reporter, 24 h. actives 2.4% (n = 320,000). Potency, µM (titrated, usually from 9.22 µM), without a hit: at the highest dose activation, actives largely listed as activators; further: % of control where 0% means no effect; nearly all actives have a fitted effect of over 60% in size
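Luciferase expression driven by the NPC1 promoter was measured in stably transfected Huh7 cells after a 24 h compound incubation, using a luciferase reagent and a luminescence read.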
uPA generation – cell surface uPA generation inhibition. AID 540303. cell surface uPA generation assay, qHTS. actives 0.31% (n = 330,000). Potency, µM (titrated, usually from 38.3 µM), inactives show top-dose activity change, negative = inhibition, actives largely listed as inhibitors; active means well fitted inhibition curve with a large enough effect; inconclusive means small, poorly fitted or top-dose-only effect; inactive means no such curve, though single readings can be large or run the other way; tested in mouse RAW 264.7 cells; further: on the % scale 0 is the no-effect control and ±100 the full control effect; nearly all actives have a fitted effect of over 55% in size
ELG1 genotoxic – genotoxicity induction in ELG1-luciferase HEK293T cells; actives 1.3% (n = 330,000); AID 504466; Potency, µM (doses to about 46 µM), for inactives: top-dose activity change, positive = activation, most hits filed as activators; HEK293T ELG1-luciferase reporter, luminescence, 16 h; further: % of control where 0% means no effect; nearly all actives have a fitted effect of over 60% in size
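Genotoxic stress is detected as increased luminescence from luciferase-tagged ELG1 in HEK293T cells, measured with ONE-Glo after a 16 hr treatment at 37 °C.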
FLuc modulator – inhibits or activates purified firefly luciferase, miR-21 counter-screen | purified FLuc, Km substrates, luminescence inhibition | Potency, µM (top dose mostly 57.5 µM), for the others: at the highest dose activity change, negative = inhibition, most hits filed as inhibitors | actives 6.9% (n = 360,000);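 further: plate controls were vehicle for no effect and reference inhibitor for full effect; nearly all actives have a fitted effect of over 55% in size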
Target sequence (P08659 whole entry, looked up): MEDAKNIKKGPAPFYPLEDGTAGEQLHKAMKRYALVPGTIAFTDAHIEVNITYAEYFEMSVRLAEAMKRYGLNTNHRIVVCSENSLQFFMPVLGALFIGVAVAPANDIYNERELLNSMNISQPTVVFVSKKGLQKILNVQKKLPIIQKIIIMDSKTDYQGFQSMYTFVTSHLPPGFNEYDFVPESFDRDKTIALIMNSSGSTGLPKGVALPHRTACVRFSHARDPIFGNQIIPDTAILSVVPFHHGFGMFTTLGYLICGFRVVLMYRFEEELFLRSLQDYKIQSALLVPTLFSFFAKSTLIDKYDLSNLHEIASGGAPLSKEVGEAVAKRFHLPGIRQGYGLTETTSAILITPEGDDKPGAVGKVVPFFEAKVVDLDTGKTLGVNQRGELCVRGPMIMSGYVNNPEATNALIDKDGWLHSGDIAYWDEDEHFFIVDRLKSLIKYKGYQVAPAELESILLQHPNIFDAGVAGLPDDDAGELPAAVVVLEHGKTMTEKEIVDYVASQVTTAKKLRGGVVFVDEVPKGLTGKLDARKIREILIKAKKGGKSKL
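Biochemical qHTS of compounds, final roughly 60 µM downward over six points, against 10 nM purified firefly luciferase using Km concentrations of substrates (10 uM D-luciferin, 10 uM ATP) in Tris acetate pH 7.5 buffer; luminescence output.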
Rab9 promoter act – activates the Rab9 promoter; actives 2.8% (n = 320,000); Potency, µM (series often up to 9.22 µM), without a hit: top-dose activation, negative = inhibition, actives largely listed as activators; Huh7 Rab9 promoter-luciferase reporter, luminescence, 24 h; further: % of control where 0% means no effect; nearly all actives have a fitted effect of over 60% in size
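Huh7 cells stably carrying Rab9 promoter–luciferase reporter, plated 1500 cells/well, compound added after 2 h and incubated 24 h at 37 °C; luciferase luminescence then read after 10 min with detection reagent.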
SMN2 splice enh – SMN2 splice variant enhancement. Potency, µM (series often up to 46.1 µM), for inactives: at the top dose activity change, positive = activation, most hits filed as activators. actives 2.8% (n = 210,000). HEK293 SMN2-luciferase splicing reporter, luminescence, 30-36 h; further: % of control where 0% means no effect; nearly all actives have a fitted effect of over 55% in size
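qHTS luciferase splicing reporter: luminescence rises when SMN2 exon 7 is included in transfected HEK293 cells. Compound exposure lasted 30-36 h at 37C, with 4.5 mM final sodium butyrate as control, followed by a ONE-Glo read.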
An asterisk follows results filed as active; [ ] = dose if it differs, or a comment. Unless noted, the call rests on the fitted dose curve; in most records, active means well fitted curve in the direction sought with a large enough effect; inconclusive means small, poorly fitted or top-dose-only effect, or another doubt; inactive means no such curve, though single readings can be large; an effect the other way counts as inactive or inconclusive. Potency means the concentration at half of the fitted maximal effect.

Screening Cc1cccc(C)c1NC(=O)c1c[nH]c2ccccc12 returned NPC1 promoter act inconclusive, uPA generation -10%, ELG1 genotoxic inconclusive, FLuc modulator 12µM* and Rab9 promoter act 22%[1.84 µM].
CCCCOc1ccc(CNC(=O)c2cnc3sc(N4CCOCC4)nn3c2=O)cc1 was read as FLuc modulator 0%.
For CN1N=C2c3ccccc3CCC2C1c1ccc(F)cc1 (stereo not given) the results were NPC1 promoter act inconclusive, uPA generation 0%, ELG1 genotoxic 17%, FLuc modulator inconclusive and Rab9 promoter act 2.5µM*.
Screening COC(=O)c1cc(Nc2cc(C)c3ccc(O)cc3n2)cc(C(=O)OC)c1 returned NPC1 promoter act 0%, uPA generation 0%, ELG1 genotoxic 5%, FLuc modulator 0% and Rab9 promoter act 10%.
CC1CCCN(c2ncnc3c2cnn3-c2ccc(F)cc2)C1 (stereo not given) was read as FLuc modulator 0.17µM*.
Screening CC1CCN(C(=O)CCCOc2cc(=O)n(C)c3ccccc23)CC1 returned NPC1 promoter act -3%, uPA generation -5%, ELG1 genotoxic 18µM*, FLuc modulator -2%, Rab9 promoter act -5% and SMN2 splice enh inconclusive.
Screening COc1ccc(-c2cc3ccccc3oc2=O)cc1NC(=O)c1ccc(Br)o1 returned NPC1 promoter act inconclusive, uPA generation 3%, ELG1 genotoxic inconclusive, FLuc modulator 2%, Rab9 promoter act inconclusive and SMN2 splice enh 3.2µM*.
Screening O=C(Cc1n[nH]c(=O)c2ccccc12)OCC(=O)c1ccc2c(c1)OCCO2 returned NPC1 promoter act -8%, uPA generation -7%, ELG1 genotoxic inconclusive, FLuc modulator 13µM*, Rab9 promoter act -10% and SMN2 splice enh -19%.
For COc1ccccc1-n1cnc2cc(NCc3ccco3)ccc21 the results were NPC1 promoter act -3%, uPA generation -9%, ELG1 genotoxic inconclusive, FLuc modulator 19µM*, Rab9 promoter act 5% and SMN2 splice enh 7%.
N#C/C(=C(/O)COc1ccc(Cl)cc1)c1nc2ccccc2s1 was read as NPC1 promoter act 4%, uPA generation 3%, ELG1 genotoxic -10%, FLuc modulator 24µM*, Rab9 promoter act -2% and SMN2 splice enh -15%.
COc1cccc(/C=N/Nc2snc(SC)c2C#N)c1O was read as NPC1 promoter act 1%, uPA generation -9%, ELG1 genotoxic 3%, FLuc modulator 4.8µM*, Rab9 promoter act 3% and SMN2 splice enh -62%.
`COc1ccc(S(=O)(=O)N(CC(=O)NCC2CCCO2)c2ccc(F)cc2)cc1OC` (stereo not given) gave NPC1 promoter act -2%, uPA generation 0%, ELG1 genotoxic -2%, FLuc modulator 0%, Rab9 promoter act -2% and SMN2 splice enh -1%.
For CCOC(=O)c1sc(NC(=O)CC)c(C#N)c1C the results were NPC1 promoter act -11%, uPA generation -1%, ELG1 genotoxic 21%, FLuc modulator 4%, Rab9 promoter act -3% and SMN2 splice enh 0%.
COCCn1c(=O)c(-c2ccc(Cl)cc2)nc2cnc(OC)nc21 was read as SMN2 splice enh 0%.
Screening CCN(C(=O)c1cc2cccc(OC)c2oc1=O)c1ccccc1 returned NPC1 promoter act -4%, uPA generation 3%, ELG1 genotoxic -5%, FLuc modulator 1%, Rab9 promoter act 1% and SMN2 splice enh 10µM*.
COc1ccc(S(=O)(=O)NCC2CCCN(Cc3ccccc3C)C2)cc1 (stereo not given) was read as NPC1 promoter act -2%, uPA generation 8%, ELG1 genotoxic 1%, FLuc modulator -2% and Rab9 promoter act -2%.
For Cc1nc(SC(C)C(=O)NCC2CCCO2)c2cc(-c3ccccc3)sc2n1 (stereo not given) the results were NPC1 promoter act -2%, uPA generation -11%, ELG1 genotoxic -10%, FLuc modulator 12µM* and Rab9 promoter act 30%.
For COC(=O)C1CCCCN1C(=O)c1ccc2oc(Cc3ccccc3)nc2c1 (stereo not given) the results were NPC1 promoter act 3.5µM*, uPA generation -14%, ELG1 genotoxic inconclusive, FLuc modulator 15µM* and Rab9 promoter act inconclusive.
For CCCC(CCC)C(=O)NC1CC(=O)N(c2ccc3c(c2)OCCO3)C1 (stereo not given) the results were FLuc modulator 0%.
COCCN(CCOC)C(=O)c1cc2c(=O)n3ccccc3nc2n1C was read as FLuc modulator -8%.
`CC1=NN(C(N)=S)C(=O)C1N=Nc1ccccc1Cl` (stereo not given) gave NPC1 promoter act 17%, uPA generation -6%, ELG1 genotoxic 9%, FLuc modulator inconclusive and Rab9 promoter act 15%.
`COc1ccc(/C=N/NC(=O)CNC(=O)c2ccc3c(c2)OCCO3)c(C(=O)O)c1OC` gave NPC1 promoter act 1%, uPA generation 1%, ELG1 genotoxic 0%[9.26 µM], FLuc modulator 24µM* and Rab9 promoter act 0%.
Screening O=C(Nc1ccccc1)Nc1cccc(-c2nnco2)c1 returned NPC1 promoter act 3%, uPA generation -3%, ELG1 genotoxic -3%, FLuc modulator 15µM* and Rab9 promoter act 17%.
`O=C1N=C(N2CCOCC2)S/C1=C/c1cccs1` gave NPC1 promoter act 2%, ELG1 genotoxic 5%, FLuc modulator inconclusive, Rab9 promoter act -2% and SMN2 splice enh 6%.
For CNc1ccc(/C=C2\COc3ccccc3C2=O)cc1[N+](=O)[O-] the results were NPC1 promoter act 25%, uPA generation -2%, ELG1 genotoxic 4%, FLuc modulator 1.9µM*, Rab9 promoter act inconclusive and SMN2 splice enh 10%.
Screening CCCN(CC(=O)Nc1ccccc1C)C(=O)c1ccc2c(c1)S(=O)(=O)N=C1CCCCCN12 returned NPC1 promoter act -2%, uPA generation 8%, ELG1 genotoxic 1%, FLuc modulator -1% and Rab9 promoter act 7%.
Screening O=c1oc(-c2cccs2)nc2sc3c(c12)CCC3 returned NPC1 promoter act 18%, uPA generation 2%, ELG1 genotoxic -1%, FLuc modulator inconclusive, Rab9 promoter act -1% and SMN2 splice enh inconclusive.
